# Compounds with a hit are over-represented: about 4.8% of the library has one in this group of screens.
# SMARCA2 act = SMARCA2 function activation, primary screen | AID 652017 | activation, % at 9.1 µM | 1% of 370,000 active | MG213 cells, MMTV-luciferase reporter, dexamethasone, overnight; in the data active = activation above about 7.8%;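 note: 0% = vehicle wells and 100% = reference activator wells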
# ssDAF12 agonist = activates DAF-12 receptor from parasite S. stercoralis; 1% of 370,000 active; AID 652126; HEK293 ssDAF-12/GRIP1 lit1-tk-luc reporter, luminescence; % of 3 µM dafachronic acid response; activation, % at 6.8 µM;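 active = activation above the mean over all tested compounds plus 3 SD, cut at about 0.9% in these data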;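 note: 0% = DMSO-only wells and 100% = 3 µM delta7-dafachronic acid wells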
# DAX1 inh-1 = inhibitors of DAX1 repression of SF-1 activated StAR promoter. inhibition, % at 6.8 µM. AID 652010. HEK293T StAR-luciferase reporter, SF-1/DAX-1 repression relief. 1.1% of 370,000 active;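 active = inhibition above the mean over all tested compounds plus 3 SD, cut at about 3.6% in these data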;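 note: 0% = DAX-1 cells with DMSO and 100% = cells lacking DAX-1 with DMSO; higher inhibition means more luminescence from relief of DAX-1 repression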
# DAX1 inh-2 = inhibitors of human orphan nuclear receptor DAX1 (NR0B1); P51843; HEK293 Gal4-DAX1 luciferase reporter, luminescence; inhibition, % at 6.75 µM; 0.99% of 340,000 active; AID 504766;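 active = inhibition above the mean over all tested compounds plus 3 SD, cut at about 4.2% in these data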;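 note: 0% = DAX1-transfected cells with DMSO and 100% = empty-vector control cells with DMSO; inhibition shows as a rise in luminescence from relieved DAX1 repression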
# Target sequence (P51843 207-470 limits assumed): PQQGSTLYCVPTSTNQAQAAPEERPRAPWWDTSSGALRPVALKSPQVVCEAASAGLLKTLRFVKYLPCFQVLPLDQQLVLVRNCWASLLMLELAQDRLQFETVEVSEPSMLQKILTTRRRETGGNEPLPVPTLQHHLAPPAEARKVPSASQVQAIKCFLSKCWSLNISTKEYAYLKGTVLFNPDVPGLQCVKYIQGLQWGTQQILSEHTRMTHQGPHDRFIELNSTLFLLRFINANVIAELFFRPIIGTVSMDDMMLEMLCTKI
# hcDAF-12 act = H. contortus DAF-12 activation, primary screen; 1.4% of 370,000 active; HEK293 hcDAF-12 lit1-tk-luc reporter, luminescence; 0% DMSO, 100% Δ7-dafachronic acid; AID 652067; activation, % at 6.8 µM;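 active = activation above the mean of all tested compounds plus 3 SD, cut at about 5.5% in these data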;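 note: 100% = response to 3 µM Δ7-dafachronic acid high control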
# hgDAF-12 ag = hgDAF-12 agonism, primary luciferase screen; HEK293 GAL4-hgDAF12 UAS-luciferase reporter, agonist luminescence; normalized to butyrate control; 1.8% of 370,000 active; activation, % at 6.8 µM; AID 687014;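 active = activation above a cutoff set at the mean of all screened compounds plus 3 SD, cut at about 10% in these data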;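 note: 0% = DMSO wells and 100% = sodium butyrate wells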
# LXR ag = LXR-beta agonism as hcDAF-12 counter-screen | HEK293 Gal4-LXR tk-luc reporter, luminescence, 24 h; normalized: DMSO 0%, positive control 100% | AID 743027 | 3,400 tested, under 10 active | activation, % at 6.8 µM | shares compounds with hcDAF-12 act;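 active = mean percent activation of the reporter above a cutoff set as the average over tested compounds plus their standard deviation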
# hcDAF12 conf = confirmation of H. contortus DAF-12 agonists; AID 743032; HEK293 hcDAF-12 lit1-tk-luc reporter, luminescence; % of Δ7-dafachronic acid response; activation, % at 6.8 µM; 61% of 3,400 active; shares compounds with hcDAF-12 act;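 active = mean activation across triplicate tests above the threshold derived from the earlier primary screen, cut at about 5.5% in these data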;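 note: 0% = DMSO only wells and 100% = 3 µM Δ7-dafachronic acid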
# The depositor's hits bear a star; . = not tested or not shown; ! = not confirmed by another sample.
SMILES,SMARCA2 act,ssDAF12 agonist,DAX1 inh-1,DAX1 inh-2,hcDAF-12 act,hgDAF-12 ag,LXR ag,hcDAF12 conf
CC(C)c1ccc(Nc2nc(CC(=O)O)cs2)cc1,6.6,0.6,3.0,2.6,9.4*,21.8*,1.1,6.0*
O=C(NC(=S)Nc1nc(-c2ccccc2)cs1)c1cccs1,1.3,-0.3,0.0,0.1,8.2*,2.9,-0.2,5.3
Cc1nnc(NC(=O)C2COc3ccccc3O2)s1 (stereo not given),4.7,-0.3,1.3,0.0,1.2,7.5,.,.
CCc1ccc(OCC(=O)NC(=S)Nc2ccc(C(C)=O)cc2)c(Br)c1,-0.1,-1.0,0.0,-0.9,-0.9,-1.2,.,.
Cc1nnc(-c2cccc(Br)c2)c2cn(-c3ccccc3)nc12,-1.0,-0.9,0.4,0.2,0.3,-0.1,.,.
Cc1cc(C)nc(NNC(=O)NC2CCCCC2)n1,2.3,-1.6,0.2,0.5,-2.1,0.2,.,.
O=C(O)/C=C/C(=O)Nc1ccc(-n2ccc(C(F)(F)F)n2)cc1,-4.0,-1.2,-0.5,-0.5,-1.5,-1.6,.,.
O=C(Nn1cnnc1)c1cc(-c2ccccn2)nc2ccccc12,6.5,1.3*,1.6,0.2,10.9*,5.6,-0.2,4.1
COCCN1C(=O)C2=C(C1=O)C1N(C)c3ccccc3[C@@]13C[C@@H](CO)N(S(=O)(=O)c1ccc(OC)cc1)C3=N2 (stereo not given in full),0.9,-1.7,0.3,.,-4.5,-0.7,.,.
CCn1c(/C=C/c2c[nH]c3ccccc23)nc2ccccc2c1=O,6.4,1.4*,3.2,5.2*,8.6*,11.7*,1.5,7.8*
Oc1ccccc1-c1cc(-c2ccccc2)n[nH]1,6.0,4.5*,3.7*,5.9*,19.3*,19.0*,1.8,20.8*
C[C@H](CCCC/C=C/C(=O)O)O[C@@H]1O[C@@H](C)[C@H](O)C[C@H]1O,1.5,-1.5,-0.2,1.0,-1.0,0.6,.,.
Nc1cccc2c1C(=O)N(CCOc1ccccc1F)C2=O,5.8,1.9*,2.6,0.5,18.0*,10.9*,1.6,18.4*
Cc1ccccc1NC(=O)c1nc2nccc(C)n2n1,.,.,.,0.2,.,.,.,.
CCOc1ccc(S(=O)(=O)Nc2nc3ccc(OC)cc3s2)cc1,0.4,-0.4,0.7,0.0,1.9,2.0,.,.
Cc1cc(-c2csc(NC(=O)c3ccc(=O)[nH]c3)n2)c(C)n1Cc1ccccc1,-3.4,-1.3,-0.5,0.1,3.2,-0.7,.,.
COc1cc(OC)c(OC)cc1C=Cc1ccc2ccccc2n1,3.4,0.8,0.7,-0.9,2.9,8.0,.,.
Clc1c(CSc2nc3ccccc3o2)nc2ccccn12,-0.7,0.8,4.2*,0.5,7.0*,10.5*,1.2,7.0*
O=C(COC(=O)c1ccc([N+](=O)[O-])o1)Nc1ccc(F)cc1,2.3,-1.0,-2.0,-0.7,-0.4,0.3,.,.
O=C(COC(=O)c1cccc(Cl)c1Cl)NCCN1C(=O)CSC1=O,-4.0,0.8,-0.2,0.2,9.0*,1.1,-0.3,0.9
Cc1ccnc(NC(=O)c2ccc(Cl)c(NC(=O)C(C)Oc3ccccc3)c2)c1 (stereo not given),0.3,0.5,-0.2,-0.9,0.0,-0.2,.,.
O=S(=O)(Nc1ccc2c(c1)oc1ccccc12)N1CCCC1,1.3,-1.0,0.1,-0.8,-0.7,1.3,.,.
CCOc1ccc(NC(=O)Cn2nnc(-c3ccccc3NC(=O)c3cccs3)n2)cc1,-1.2,-1.3,-0.3,-0.4,-0.1,2.4,.,.
CCc1nc2oc3ccccc3c(=O)c2c(=O)n1-c1ccc(C)cc1,4.4,4.0*,2.6,.,11.6*,11.2*,1.2,13.8*
Nc1nc2c(-c3ccc(Br)cc3)nnn2c2ccccc12,4.3,1.0*,1.2,4.1,7.7*,11.2*,2.0,22.3*
SMILES,SMARCA2 act,ssDAF12 agonist,DAX1 inh-1,DAX1 inh-2,hcDAF-12 act,hgDAF-12 ag,LXR ag,hcDAF12 conf
Clc1ccccc1-c1nc(-c2ccncc2)no1,5.5,-0.7,1.1,1.8,7.2*!,9.7,1.6,5.0
CCc1cccc(C)c1NC(=O)COC(=O)CCn1c(C)csc1=O,5.2,0.1,0.9,-0.1,1.0,0.8,.,.
O=c1cnnc(Nc2ccc(Nc3ccccc3)cc2)[nH]1,4.0,-0.7,0.6,-0.8,-0.5,-0.5,.,.
Cc1ccc(C2c3[nH]c4ccccc4c3C[C@H]3C(=O)N(c4ccccc4C(=O)N4CCC[C@H]4C(=O)O)C(=O)N23)cc1 (stereo not given in full),1.5,0.0,0.6,1.7,7.6*,4.3,-0.3,3.2
CCn1c(/C=C/c2c(C)[nH]c3ccccc23)nc2ccccc2c1=O,-0.5,0.9*,0.3,0.2,10.0*,5.0,0.0,3.7
COc1ccc(C(=O)OCC(=O)c2ccc[nH]2)c(OC)c1,4.6,0.3,0.4,3.8,6.7*,9.3,0.8,4.4
Cc1ccc2nc(-c3ccc(NC(=O)COC(=O)c4ccc([N+](=O)[O-])o4)cc3)sc2c1,2.8,1.3*,4.0*,1.8,7.4*,22.9*,1.7,8.8*
O=c1[nH]c(=O)n(C2OC(CO)C(O)C(O)C2O)cc1F (stereo not given),1.5,-0.9,-0.6,.,3.4,-0.4,.,.
Cc1ccc(N=Nc2c(C)[nH]n(C(N)=S)c2=O)cc1C,2.6,0.1,1.5,-0.1,9.2*,6.2,1.4,11.5*
Cc1cc(C)cc(N(CC(=O)NC2CCCC2)C(=O)CNC(=O)c2ccco2)c1,-0.8,-0.5,0.1,1.0,-1.4,0.8,.,.
CN(CC(=O)NCc1ccncc1)S(=O)(=O)c1ccc(Cl)cc1,0.8,-1.5,-0.1,1.2,0.9,1.0,.,.
O=C(NNC(=O)c1cccc(-n2cccc2)c1)c1ccccc1,-0.8,-1.4,3.0,1.1,-0.3,2.9,.,.
COc1ccc(-c2cc(-c3ccc(OC)cc3)[nH]n2)cc1,-0.6,-0.4,-0.1,-0.6,-1.8,7.2,.,.
COc1ccc(-c2cc3c(c4c2ccn4C)C2CCC3C2)cc1 (stereo not given),-5.7,-1.4,-1.2,.,-1.8,0.3,.,.
Cc1cc(O)c(C(=O)/C=C/c2ccc(C(C)C)cc2)c(=O)o1,6.4,1.1*,2.1,5.7*,8.6*,10.8*,0.2,3.3
CCOC(=O)c1cn[nH]c1NC(=S)Nc1ccc(OC)cc1,-1.2,0.3,1.6,-2.0,8.0*,9.4,1.5,9.3*
COCCOC(=O)CSc1ncccc1-c1nc2cc(C)c(C)cc2[nH]1,0.9,0.7,1.9,-0.6,3.9,9.4,.,.
CC(C)c1[nH]nc2c1C(C(C)C)C(C#N)=C(N)O2 (stereo not given),1.8,1.3*,0.4,-0.4,6.9*,-1.7,-0.1,7.8*

# Screening results deposited in PubChem BioAssay by The Scripps Research Institute Molecular Screening Center.
